Values joined by “and” are separate entries in the source; they are usually repeats but may differ in a detail not shown here. Identical values can stand only once. Compounds without any hit were thinned out: in the full panel of roughly 83,000, 20% have a hit.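 Testing used 96-well plates and a 48-hour single-concentration exposure. Example: -40 means 40% of the starting cells died.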 Active and inactive are the calls of the source. The calls were made as follows: active = growth percent below 10; inactive = the rest.
Legend:
Assay in all cases: NCI-60 one-dose screen, 48 h (100 = growth as untreated, 0 = no growth, -100 = all killed)
Settings in all cases: 10 µM unless noted
NCI-H226 lung = test system: NCI-H226 lung
HOP-62 NSCLC = test system: HOP-62 NSCLC
NCI-H460 lung = test system: NCI-H460 lung
HOP-92 NSCLC = test system: HOP-92 NSCLC
NCI-H522 lung = test system: NCI-H522 lung
A549/ATCC NSCLC = test system: A549/ATCC NSCLC
786-0 renal = test system: 786-0 renal
COLO 205 colon = test system: COLO 205 colon
NCI-H23 lung = test system: NCI-H23 lung
NCI-H322M lung = test system: NCI-H322M lung

Measured: growth

N=C1N=C(N)CS1
inactive: NCI-H226 lung 96.9% | HOP-62 NSCLC 107% | NCI-H460 lung 103% | HOP-92 NSCLC 99.5% | NCI-H522 lung 103% | A549/ATCC NSCLC 96.6% | 786-0 renal 103% | COLO 205 colon 113%

CC1(C)C2CCC1(CS(=O)(=O)O)C(=O)C2 (centres undefined)
inactive: HOP-62 NSCLC 101%

N/C(=N\N=C\c1ccc2c(c1)OCO2)N/N=C\c1ccc2c(c1)OCO2
inactive: NCI-H23 lung 109% and 89% | NCI-H226 lung 106% and 108% | HOP-62 NSCLC 115% and 101% | NCI-H460 lung 104% and 69.4% | HOP-92 NSCLC 99.8% | NCI-H522 lung 119% and 108% | A549/ATCC NSCLC 107% and 108% | 786-0 renal 103% and 88.6% | COLO 205 colon 108% and 94.5%

CCC(=O)C(CC)c1cccc(OC)c1 (centres undefined)
inactive: NCI-H226 lung 102% | NCI-H322M lung 101% | HOP-62 NSCLC 122% | NCI-H460 lung 107% | HOP-92 NSCLC 97.3% | NCI-H522 lung 102% | A549/ATCC NSCLC 106% | 786-0 renal 103% | COLO 205 colon 117%

C[N+](C)(C)CN1C(=O)c2ccccc2C1=O
inactive: NCI-H23 lung 105% | NCI-H226 lung 112% | HOP-62 NSCLC 96% | NCI-H460 lung 105% | NCI-H522 lung 90.9% | A549/ATCC NSCLC 99.8% | 786-0 renal 104% | COLO 205 colon 104%

CN(C)c1ccc(/C=C(\C#N)c2ccccc2)cc1
inactive: NCI-H23 lung 29.3% and 36.4% and 44.1% | NCI-H226 lung 92.4% and 60.5% and 73% | HOP-62 NSCLC 48.3% and 31.4% and 36.6% | NCI-H460 lung 11.2% and 20.8% and 12.2% | HOP-92 NSCLC 53.9% and 39.5% and 14% | 786-0 renal 44.7% and 42.3% and 45.6%
active: NCI-H522 lung -50% and 2.73% and 5.2% | COLO 205 colon -2% and -7.08%

NC(=S)NS(=O)(=O)c1ccc(N)cc1
inactive: NCI-H226 lung 96% | HOP-62 NSCLC 96.7% | NCI-H460 lung 109% | HOP-92 NSCLC 103% | NCI-H522 lung 102% | A549/ATCC NSCLC 101% | 786-0 renal 105% | COLO 205 colon 108%

COc1cc2nc(N3CCN(C(=O)C4COc5ccccc5O4)CC3)nc(N)c2cc1OC (centres undefined)
inactive: NCI-H23 lung 90.1% and 99% and 101% | NCI-H226 lung 96.2% and 96.7% and 99.9% | HOP-62 NSCLC 102% and 96.4% and 110% | NCI-H460 lung 101% and 98.5% and 117% | HOP-92 NSCLC 148% and 106% and 124% | NCI-H522 lung 82.6% and 84.1% | 786-0 renal 112% and 93.5% and 99% | COLO 205 colon 93.6% and 104%

COc1ccc(-c2ncnc3c2ncn3C/C=C/CCl)cc1
inactive: NCI-H23 lung 63.6% and 80.5% | NCI-H226 lung 89.4% and 81.5% | HOP-62 NSCLC 98.7% and 95.9% | NCI-H460 lung 67.5% and 97.1% | HOP-92 NSCLC 37.9% and 62.9% | NCI-H522 lung 48.5% and 55.5% | 786-0 renal 70.2% and 80% | COLO 205 colon 87.5% and 94.1%

C1CCCCNCCC1
inactive: NCI-H226 lung 99.2% | NCI-H322M lung 111% | HOP-62 NSCLC 116% | NCI-H460 lung 118% | HOP-92 NSCLC 88.3% | NCI-H522 lung 115% | A549/ATCC NSCLC 105% | 786-0 renal 109% | COLO 205 colon 121%

CC12CCC(CC1)C(C)(C)O2
inactive: NCI-H226 lung 104% | NCI-H322M lung 101% | HOP-62 NSCLC 110% | NCI-H460 lung 118% | HOP-92 NSCLC 105% | NCI-H522 lung 95% | A549/ATCC NSCLC 102% | 786-0 renal 94.5% | COLO 205 colon 110%

CC1=C(/C=C/C(C)=C/C=C/C(C)=C/C(=O)Nc2ccc(O)cc2)C(C)(C)CCC1
active: NCI-H522 lung -47.6%
inactive: NCI-H226 lung 74.3% | HOP-62 NSCLC 88.6% | NCI-H460 lung 27.7% | HOP-92 NSCLC 103% | A549/ATCC NSCLC 55.9% | 786-0 renal 52.8% | COLO 205 colon 38.6%

Nc1ccccc1Nc1ccccc1
inactive: NCI-H23 lung 100% and 96.2% | NCI-H226 lung 98.8% and 86.8% | HOP-62 NSCLC 103% and 91.6% | NCI-H460 lung 94.5% and 104% | HOP-92 NSCLC 136% | A549/ATCC NSCLC 79.2% | 786-0 renal 90.8% and 82.8% | COLO 205 colon 125% and 104%
54% (inactive) and -2.1% (active): NCI-H522 lung

OCc1ccccn1
inactive: NCI-H226 lung 102% | HOP-62 NSCLC 115% | NCI-H460 lung 105% | HOP-92 NSCLC 108% | NCI-H522 lung 94.9% | 786-0 renal 104% | COLO 205 colon 127%

— PubChem BioAssay (NCI)
